About 410 (26%) of roughly 1,600 compounds were called active.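 How the source made its calls: active means mean inhibition over triplicates above the low-control well mean plus 3 SD, set per campaign (cut at about 13% in these data); inactive means the rest.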 Only a sample is shown.
Test: nonselective cAMP signaling inhibitors, parental cells, counter-screen for MC4R biased antagonist project, cell-based, TR-FRET, U2OS, forskolin, triplicate (AID 602193);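 further: signal is single emission at 671 nm which falls as cellular cAMP rises; 0% = forskolin-stimulated wells and 100% = buffer without forskolin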
Conditions: LANCE TR-FRET, at 6.5 µM, active compounds read high

Row | SMILES | inhibition
1 | COc1ccccc1N(CC(=O)N/N=C(\C)c1ccccc1O)S(=O)(=O)c1ccc(C)cc1 | 5.78% (inactive)
2 | Cc1ccc(S(=O)(=O)N(C)CC(=O)OCC(=O)N2CC(=O)Nc3ccccc32)cc1 | 17.6% (active)
3 | CC(C)Oc1ccc(/C=C(\NC(=O)/C=C/c2ccco2)C(=O)NCCc2nc3ccccc3[nH]2)cc1 | 2.02% (inactive)
4 | O=C(CSc1nc2ccc(Nc3nc(N4CCOCC4)nc(N4CCOCC4)n3)cc2s1)NCc1ccco1 | -2.96% (inactive)
5 | CCOc1ccc(Nc2nc(Cl)nc(N3CCN(c4ccc(OC)cc4)CC3)n2)cc1 | 11.2% (inactive)
6 | Cc1ccc(S(=O)(=O)CCC(=O)OCC(=O)N(C)Cc2ccccc2)cc1 | 1.96% (inactive)
7 | CSc1nnc(NC(=O)c2nc(S(=O)(=O)Cc3ccc(C)cc3)ncc2Cl)s1 | 26.5% (active)
8 | O=C(c1ccc2c(c1)N(Cc1ccc(F)cc1)C(=O)c1ccccc1S2(=O)=O)N1CCN(c2ccccn2)CC1 | 1.79% (inactive)
9 | O=C(OCC(=O)N1CCCCCC1)c1cnc(Cl)c(Cl)c1 | 21.2% (active)
10 | Cc1ccc(OCC(=O)Nc2ccc(NC(=O)c3cccs3)cc2)c(C)c1 | -2.94% (inactive)
11 | Cc1ccc(NC(=O)C(C)OC(=O)Cc2c[nH]c3ccccc23)cc1S(=O)(=O)N1CCOCC1 (stereo not drawn) | 2.7% (inactive)
12 | O=C(NCC1CCN(Cc2ccccc2Cl)CC1)Nc1cccc(Cl)c1 | -1.82% (inactive)
13 | Cc1ccc(-c2nnc(CN3CCN(C)CC3)o2)cc1 | -0.67% (inactive)
14 | Cc1c(CCC(=O)O)c(=O)oc2cc(OCc3ccc(Br)cc3)ccc12 | 2.85% (inactive)
15 | COc1ccc(-c2n[nH]c(C)c2-c2ccccc2OC)c(O)c1 | 4.68% (inactive)
16 | Cc1cccc(OCC(O)Cn2c(N3CCCCC3)nc3c2c(=O)[nH]c(=O)n3C)c1 (stereo not drawn) | 2.12% (inactive)
17 | O=C(COC(=O)c1c2c(nc3ccccc13)CCCC2)c1ccc(Br)s1 | 4.15% (inactive)
18 | CCCC(C(=O)n1nc(C)cc1C)C(NS(=O)(=O)c1ccc(C)cc1)c1ccccc1 (stereo not drawn) | 3.42% (inactive)
19 | N#C/C=C1\Sc2ccccc2C(=O)N1CC(=O)N1CCN(S(=O)(=O)c2ccccc2)CC1 | 7.11% (inactive)
20 | COC(=O)[C@H](Cc1ccccc1)NC(=O)[C@@H]1C[C@H]1[C@@H](NC(=O)OCc1ccccc1)c1ccccc1 | 12% (inactive)
21 | CCOC(=O)CSc1nc(N2CCOCC2)c2c(c1C#N)CC(C(C)C)OC2 (stereo not drawn) | 3.57% (inactive)
22 | N#Cc1c(-c2cccs2)nc(SCC(=O)c2ccc(Br)cc2)[nH]c1=O | 12.9% (inactive)
23 | COC(=O)c1sc(-c2ccc(C(C)(C)C)cc2)cc1NC(=O)/C=C/C(=O)O | 1.28% (inactive)
24 | CCOC(=O)c1c(-c2ccccc2)oc2cc(Br)c(O)c(C=O)c12 | 30.2% (active)
25 | Cc1c(Cl)cccc1NC(=O)[C@@]1(CC(=O)O)CC(/C=C/c2ccccc2)=NO1 | 0.29% (inactive)
26 | Cc1nc2ccccc2c(=O)n1NC(=O)c1ccc(Cl)c([N+](=O)[O-])c1 | 18.5% (active)
27 | C=Cn1c(C(=O)O)ccc1-c1ccc(OC)cc1 | -3.83% (inactive)

Row | SMILES | inhibition
28 | COc1ccc(/C=N/OCC(=O)N(Cc2ccccc2)c2ccccc2C(=O)O)cc1 | -3.38% (inactive)
29 | Cc1ccc(NC(=O)c2c(NC(=O)CCC(=O)O)sc3c2CCCCC3)cc1 | 3.65% (inactive)
30 | Cc1ccc(CSc2nnc(-c3cnccn3)n2C)cc1 | -1.1% (inactive)
31 | COc1ccc(CCNC(=O)c2cnc(Cl)c(Cl)c2)cc1 | 13.7% (active)
32 | O=C(Nc1nnc(Cc2ccc(Cl)cc2)s1)c1cccnc1 | -0.09% (inactive)
33 | COc1ccc(Cl)cc1-c1cc(C(=O)Nc2cc(OC)c(OC)c(OC)c2)[nH]n1 | -12.1% (inactive)
34 | COc1cccc(OC)c1C(=O)Nc1c(C(=O)N2CCN(c3ccccn3)CC2)oc2ccccc12 | -1.8% (inactive)
35 | COc1ccc(CCNC(=O)COC(=O)c2cnc(Cl)c(Cl)c2)cc1 | 17.2% (active)
36 | O=C(Cn1nnc2ccccc2c1=O)Nc1cc(C(F)(F)F)ccc1N1CCOCC1 | -0.34% (inactive)
37 | CCOC(=O)C(C)n1cnc2sc(C)c(C)c2c1=O (stereo not drawn) | 4.97% (inactive)
38 | CCCCOC(=O)CNc1nnc(SCC(=O)OCC)[nH]c1=O | 34.4% (active)
39 | Cc1ccc(Sc2ccc(NC(=O)c3ccc(F)cc3)cc2C#N)cc1 | 5.25% (inactive)
40 | O=S(=O)(NCc1ccco1)c1cnc(Cl)c(Cl)c1 | 21.1% (active)
41 | Cc1ccc(S(=O)(=O)N(C)CC(=O)OCC(=O)Nc2ccccc2)cc1 | 14.4% (active)
42 | CC(=O)Nc1ccc(Sc2ccccc2C(=O)N2CCCC2)cn1 | -1.96% (inactive)
43 | CC1(C)Cc2ccccc2-c2[nH]c(=S)[nH]c(=O)c21 | 22.1% (active)
44 | C#Cc1cc(N2CCN(C(=O)c3ccoc3)CC2)n2nc(-c3cccc(Cl)c3)cc2n1 | 6.98% (inactive)
45 | COc1ccc(-c2nc3n(c(=O)c2C#N)CCS3)c(OC)c1 | -2.32% (inactive)
46 | CCN(CC(=O)NCCCN1CCOCC1)S(=O)(=O)c1cc(Cl)ccc1Cl | -1.05% (inactive)
47 | O=C(COC(=O)Cn1cnc2ccccc2c1=O)NCC12CC3CC(CC(C3)C1)C2 | 19% (active)
48 | CC(=O)N1CCN(S(=O)(=O)c2c(F)cc(F)c(Cl)c2F)CC1 | 15.9% (active)
49 | O=C(Nc1ccccc1Cl)/C(Cl)=C(\Cl)S(=O)c1ccccc1 (stereo not drawn) | -0.54% (inactive)
50 | CN(CC(=O)NCCc1ccccn1)S(=O)(=O)c1ccc(Cl)cc1 | -1.11% (inactive)
51 | O=C(O)CCn1cc(/C=C/C(=O)c2ccc(Cl)cc2)c(-c2cccc(Br)c2)n1 | -0.6% (inactive)
52 | COc1ccc(C(C)C)cc1S(=O)(=O)Nc1ncn[nH]1 | 0.13% (inactive)
53 | Cc1ccc(C)c(S(=O)(=O)N2CCN(CC(=O)Nc3ccc([N+](=O)[O-])cc3)CC2)c1 | -1.3% (inactive)

From PubChem BioAssay AID602193 (The Scripps Research Institute Molecular Screening Center, 2012)
